This is part of a sample that, as a whole, favours compounds with a hit. Of some 83,000 tested, about 20% had one in any assay.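 Single-dose data. Exposure time 48 hours. Values below 10 considered active.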 Calls of active or inactive are those of the source.
Columns and labels:
Assay in all cases: NCI-60 one-dose screen, 48 h (100 = growth as untreated, 0 = no growth, -100 = all killed)
Conditions in all cases: 10 µM unless noted
SK-MEL-2 melanoma = system: SK-MEL-2 melanoma
EKVX NSCLC = system: EKVX NSCLC
SN12C renal = system: SN12C renal
UO-31 renal = system: UO-31 renal
TK-10 renal = system: TK-10 renal
ACHN renal = system: ACHN renal
CAKI-1 renal = system: CAKI-1 renal
A498 renal = system: A498 renal
CCRF-CEM leukemia = system: CCRF-CEM leukemia
MOLT-4 leukemia = system: MOLT-4 leukemia
SR leukemia = system: SR leukemia
RPMI-8226 leukemia = system: RPMI-8226 leukemia
OVCAR-8 ovarian = system: OVCAR-8 ovarian
OVCAR-5 ovarian = system: OVCAR-5 ovarian
OVCAR-4 ovarian = system: OVCAR-4 ovarian
SK-OV-3 ovarian = system: SK-OV-3 ovarian
IGROV1 ovarian = system: IGROV1 ovarian
OVCAR-3 ovarian = system: OVCAR-3 ovarian
HS 578T breast = system: HS 578T breast
NCI/ADR-RES ovarian = system: NCI/ADR-RES ovarian

Measured: growth

NS(=O)(=O)c1ccc(CN=C2NC(=O)S/C2=C\c2ccc(Br)cc2)cc1
inactive: SK-MEL-2 melanoma 102% | EKVX NSCLC 103% | SN12C renal 97.1% | UO-31 renal 88.8% | TK-10 renal 108% | ACHN renal 102% | CAKI-1 renal 100% | A498 renal 102% | CCRF-CEM leukemia 95% | MOLT-4 leukemia 99.3% | SR leukemia 119% | RPMI-8226 leukemia 99.8% | OVCAR-8 ovarian 106% | OVCAR-5 ovarian 94.1% | OVCAR-4 ovarian 112% | SK-OV-3 ovarian 94.3% | IGROV1 ovarian 96.9% | OVCAR-3 ovarian 106% | HS 578T breast 97.6% | NCI/ADR-RES ovarian 105%

CCCCN(CCCC)CCCn1c(-c2ccccc2)ccc1-c1ccccc1
active: RPMI-8226 leukemia -2.32%
inactive: SK-MEL-2 melanoma 93.5% | EKVX NSCLC 49.6% | SN12C renal 70.7% | UO-31 renal 56.9% | TK-10 renal 83.1% | ACHN renal 62.9% | CAKI-1 renal 59.8% | A498 renal 59.3% | CCRF-CEM leukemia 44.3% | MOLT-4 leukemia 55% | SR leukemia 42.7% | OVCAR-8 ovarian 82.4% | OVCAR-5 ovarian 73.4% | OVCAR-4 ovarian 37% | SK-OV-3 ovarian 81.3% | IGROV1 ovarian 64.5% | OVCAR-3 ovarian 59.2% | HS 578T breast 82.7% | NCI/ADR-RES ovarian 65.1%

CCOC(=O)c1sc2nc(-c3cccc(OC)c3)nc(N3CCOCC3)c2c1C
inactive: SK-MEL-2 melanoma 93.2% | EKVX NSCLC 87.7% | SN12C renal 87.5% | UO-31 renal 79.7% | TK-10 renal 98.1% | ACHN renal 103% | CAKI-1 renal 79.8% | A498 renal 101% | CCRF-CEM leukemia 98.4% | MOLT-4 leukemia 93.1% | SR leukemia 98.4% | RPMI-8226 leukemia 87.8% | OVCAR-8 ovarian 102% | OVCAR-5 ovarian 96.6% | OVCAR-4 ovarian 96.2% | SK-OV-3 ovarian 102% | IGROV1 ovarian 87.3% | OVCAR-3 ovarian 108% | HS 578T breast 104% | NCI/ADR-RES ovarian 90%

COc1cc(-c2nn(C)nc2-c2cc3ccccc3s2)cc(OC)c1OC
inactive: SK-MEL-2 melanoma 32.9% | EKVX NSCLC 43.6% | SN12C renal 42.3% | UO-31 renal 40.4% | TK-10 renal 65% | ACHN renal 43.2% | CAKI-1 renal 43.6% | CCRF-CEM leukemia 17.5% | MOLT-4 leukemia 11.7% | SR leukemia 21.6% | RPMI-8226 leukemia 20.7% | OVCAR-8 ovarian 28% | OVCAR-5 ovarian 57.2% | OVCAR-4 ovarian 57.1% | SK-OV-3 ovarian 21.2% | IGROV1 ovarian 39% | HS 578T breast 19.3%
active: A498 renal 1.32% | OVCAR-3 ovarian 0.446% | NCI/ADR-RES ovarian 9.9%

O=C(CCl)Oc1ccc(-c2ccccc2)c(Br)c1
inactive: SK-MEL-2 melanoma 104% | EKVX NSCLC 115% | SN12C renal 109% | UO-31 renal 92.8% | TK-10 renal 105% | ACHN renal 108% | CAKI-1 renal 98.5% | A498 renal 95% | CCRF-CEM leukemia 118% | MOLT-4 leukemia 105% | SR leukemia 96.9% | RPMI-8226 leukemia 106% | OVCAR-8 ovarian 103% | OVCAR-5 ovarian 107% | OVCAR-4 ovarian 105% | SK-OV-3 ovarian 104% | IGROV1 ovarian 112% | OVCAR-3 ovarian 108% | HS 578T breast 108% | NCI/ADR-RES ovarian 103%

O=C1OC(c2ccccc2)C(O)=C1c1ccccc1 (stereo not given)
inactive: SK-MEL-2 melanoma 117% | EKVX NSCLC 104% | SN12C renal 98.9% | UO-31 renal 79.7% | TK-10 renal 110% | ACHN renal 103% | CAKI-1 renal 95% | A498 renal 100% | CCRF-CEM leukemia 89.7% | MOLT-4 leukemia 90.1% | SR leukemia 109% | RPMI-8226 leukemia 96.5% | OVCAR-8 ovarian 100% | OVCAR-5 ovarian 99.2% | OVCAR-4 ovarian 121% | SK-OV-3 ovarian 115% | IGROV1 ovarian 111% | OVCAR-3 ovarian 102% | HS 578T breast 110% | NCI/ADR-RES ovarian 116%

C#CCOc1ccc2ncnc(Nc3cccc(CNC(=O)CCl)c3)c2c1
inactive: SK-MEL-2 melanoma 49.6% [8.25 µM] | EKVX NSCLC 58.7% [8.25 µM] | SN12C renal 30.3% [8.25 µM] | UO-31 renal 39.8% [8.25 µM] | TK-10 renal 38% [8.25 µM] | ACHN renal 37.8% [8.25 µM] | CAKI-1 renal 39.6% [8.25 µM] | CCRF-CEM leukemia 14.4% [8.25 µM] | MOLT-4 leukemia 15.1% [8.25 µM] | SR leukemia 25.1% [8.25 µM] | RPMI-8226 leukemia 37.7% [8.25 µM] | OVCAR-8 ovarian 38.8% [8.25 µM] | OVCAR-5 ovarian 65.9% [8.25 µM] | OVCAR-4 ovarian 27.2% [8.25 µM] | SK-OV-3 ovarian 48.1% [8.25 µM] | OVCAR-3 ovarian 29.3% [8.25 µM] | HS 578T breast 37.8% [8.25 µM] | NCI/ADR-RES ovarian 90.3% [8.25 µM]
active: A498 renal -1.38% [8.25 µM] | IGROV1 ovarian -5.04% [8.25 µM]

C#CCOc1ccc2ncnc(NCc3cccc(NC(=O)CCl)c3)c2c1
inactive: SK-MEL-2 melanoma 39.7% [8.25 µM] | EKVX NSCLC 65.6% [8.25 µM] | SN12C renal 25.8% [8.25 µM] | UO-31 renal 84.9% [8.25 µM] | TK-10 renal 74.1% [8.25 µM] | ACHN renal 39.5% [8.25 µM] | CAKI-1 renal 73.3% [8.25 µM] | A498 renal 77.9% [8.25 µM] | SR leukemia 15.7% [8.25 µM] | RPMI-8226 leukemia 21% [8.25 µM] | OVCAR-8 ovarian 17.2% [8.25 µM] | OVCAR-5 ovarian 55.3% [8.25 µM] | OVCAR-4 ovarian 31.6% [8.25 µM] | SK-OV-3 ovarian 83% [8.25 µM] | OVCAR-3 ovarian 24.2% [8.25 µM] | HS 578T breast 50.2% [8.25 µM] | NCI/ADR-RES ovarian 77.7% [8.25 µM]
active: CCRF-CEM leukemia 4.16% [8.25 µM] | MOLT-4 leukemia 3.48% [8.25 µM] | IGROV1 ovarian -68.1% [8.25 µM]

Source: PubChem BioAssay (NCI)
